HT1080-NT tox: kills 2HG-producing HT-1080-NT fibrosarcoma cells. 360,000 compounds, 1.6% hits. AID 686970. HT-1080-NT fibrosarcoma viability, CellTiter-Glo ATP luminescence, 48 h. Potency, µM (titrated, usually from 46.1 µM), inactives show top-dose activity, negative = less viability, hits mostly cytotoxic;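 note: NT is the 2HG producing partner of a matched IDH1 knockdown line; potency is the fitted concentration of half-maximal effect; 0% = DMSO-treated cells and -100% = media-only wells without cells; nearly all actives have a fitted effect of over 55% in size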
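Toxicity toward the 2HG-producing NT line was scored as %Activity, normalised to DMSO and no-cell wells, from CellTiter-Glo luminescence after 48 hours' treatment.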
DT40 TDP1 CPT: growth inhibition of DT40 Tdp1-/-;hTDP1 cells with camptothecin (screen for TDP1 inhibitors); AID 686979; chicken DT40 Tdp1-/-;hTDP1 cells + 20 nM CPT, ATP luminescence, 48 h; 420,000 compounds, 12% hits; Potency, µM (top dose mostly 46.2 µM), without a hit: at the highest dose activity change, negative = growth inhibition, most hits filed as inhibitors; note: potency is the fitted concentration of half-maximal effect; nearly all actives have a fitted effect of over 55% in size
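Cell growth measured by CellTiter-Glo luminescence after a minimum 48 h, 37 C compound exposure with 20 nM CPT in Tdp1-knockout DT40 cells stably expressing hTDP1, seeded 400/well; qHTS titration format.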
DT40 TDP1 no CPT: qHTS for Inhibitors of human tyrosyl-DNA phosphodiesterase 1 (TDP1): qHTS in cells in absence of CPT. DT40 Tdp1-/- hTDP1 cells, no CPT, ATP luminescence, 48 h. Potency, µM (highest dose often 46.2 µM), for the others: at the highest dose activity change, negative = growth inhibition, hits mostly inhibitors. 420,000 compounds, 15% hits. AID 686978, 2013; note: potency is the fitted concentration of half-maximal effect; nearly all actives have a fitted effect of over 55% in size
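Stably hTDP1-transfected Tdp1-null chicken DT40 cells were treated with library compounds minus camptothecin and grown for at least 48 hr at 37 °C, after which cellular ATP was quantified by luminescence.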
IL-1B inflam inh: inflammasome signaling inhibition, IL-1 beta readout; activity change, % at 57.5 µM; AID 743279; THP-1 LPS/ATP IL-1B secretion, AlphaLISA, 16 h; hits give low values; 360,000 compounds, 4.7% hits; in the data active = activity change below about -50%; inconclusive = mostly about -30% to -49%
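Secreted IL-1B measured by AlphaLISA bead assay after 16 h compound exposure of THP-1 cells; compounds (final up to 57.5 uM) added 1 h before LPS (250 ng/mL) and ATP (1.25 mM) stimulation; lower signal means less secretion.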
HT1080 IDH1KD tx: toxicity to HT-1080 IDH1 knockdown cells (counter line). AID 686971. Potency, µM (titrated, usually from 46.1 µM), for the others: at the top dose activity, negative = toxicity, most hits filed as cytotoxic. 360,000 compounds, 2% hits. HT-1080 IDH1 knockdown viability, ATP luminescence, 48 h;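 note: potency is the fitted concentration of half-maximal effect; 0% = DMSO wells and -100% = cell-free medium wells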
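Using the IDH1-knockdown HT-1080 line run in the same batch and compound series as the NT line, viability after 48 h at 37 °C was determined by CellTiter-Glo luminescence and expressed as % activity.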
uPA surface inh: cell surface uPA generation inhibition; cell surface uPA generation assay, qHTS; Potency, µM (doses to about 38.3 µM), inactives show at the highest dose activity change, negative = inhibition, usual class: inhibitors; 330,000 compounds, 0.31% hits; AID 540303; active = well fitted inhibition curve with a large enough effect; inconclusive = small, poorly fitted or top-dose-only effect; inactive = no such curve, though single readings can be large or run the other way; tested in mouse RAW 264.7 cells; note: potency is the fitted concentration of half-maximal effect; nearly all actives have a fitted effect of over 55% in size
An asterisk follows results filed as active; ? = inconclusive; nt = not tested or not shown; ! = repeats disagree; [ ] = another dose, or the depositor's remark. Shown are actives, neighbours in structure and some others; about 19% of the full set was active somewhere. Unless noted, calls come from the whole dose curve; as a rule, active = well fitted curve in the direction sought with a large enough effect; inconclusive = small, poorly fitted or top-dose-only effect, or another doubt; inactive = no such curve, though single readings can be large; an effect the other way counts as inactive or inconclusive. Unless noted, % is set by controls: 0 for no effect and ±100 for the full control effect.

SMILES	HT1080-NT tox	DT40 TDP1 CPT	DT40 TDP1 no CPT	IL-1B inflam inh	HT1080 IDH1KD tx	uPA surface inh
CCN1C(=O)C(CC(=O)Nc2ccc(F)cc2)N(Cc2ccc3c(c2)OCO3)C1=S (centres undefined)	?	?	?	-59.7*	-28.1%	5.4%
C/C(=N/NC(N)=S)c1ccc(Br)s1	?	8.2µM*	4.61µM*	-6.4	?	-5.8%
Cc1cc(N2CCOCC2)nc2ccc(NC(=O)CCC(=O)N3CCN(c4cccc(C(F)(F)F)c4)CC3)cc12	23.1µM*	4.11µM*	2.06µM*	-76.8*	?	-11.1%
CN1CCN(S(=O)(=O)c2ccc(NC(=O)Nc3cccc(Cl)c3)cc2)CC1	20.6µM*	?	?	-2.0	18.4µM*	-2.7%
CC(C(=O)N1CCN(Cc2ccc3c(c2)OCO3)CC1)c1ccc([N+](=O)[O-])cc1 (centres undefined)	-2.8%	-3.9%	?	0.0	-19.1%	3.9%
COCCN(C(=O)CSc1nnc(-c2cccc(F)c2)n1N)c1c(N)n(Cc2ccccc2)c(=O)[nH]c1=O	8.5%	9.7%	0.6%	4.3	11.2%	-8.2%
CC(C)CN(C(=O)CN(C)C(=O)Cc1c(F)cccc1Cl)c1c(N)n(CC(C)C)c(=O)[nH]c1=O	0.4%	-4.7%	-0.3%	?	-7.9%	nt
COc1ccc(CNC(=O)CSc2nnc3c(n2)[nH]c2ccc(OC)cc23)cc1	3.8%	9.3%	0.9%	78.3	-5.5%	1.5%
O=C(Nc1cccc(-c2nc3ccccc3o2)c1)C(F)(F)F	nt	3.66µM*	2.91µM*	nt	nt	nt
Cc1ccc(NC(=O)CCCNC(=O)c2ccc(Cl)cc2)c(O)c1	-6.0%	-25.5%	0.9%	74.0	-1.3%	2.7%
COc1nc2c(c(-c3cc(Br)cs3)c1C#N)Cc1ccccc1-2	7.9%	?	25.9µM*	7.4	-4.8%	-12.1%
CCNC(=O)C1(C)CCCN(C(=O)c2ccccc2Br)C1 (centres undefined)	15.8%	-3.4%	-1.3%	-0.8	18.8%	nt
CCOC(=O)N1C(=O)[C@](c2ccc(Cl)cc2)(C(C)C)N1C(=O)OCC	-20.5%	18.4µM*	14.6µM*	-98.2*	-29.5%	-20.5%
Cc1ccc(OCCC(=O)OCC(=O)NC2CCS(=O)(=O)C2)cc1 (centres undefined)	11.4%	-18.6%	-0.5%	25.7	13.3%	2.5%
Cn1c(=O)c(-c2ccc(F)cc2)nc2cnc(OCc3ccccc3)nc21	nt	0.4%	21.4%	nt	nt	nt
Cc1sc2nc(COC(=O)c3ccc(N4CCCC4)c([N+](=O)[O-])c3)[nH]c(=O)c2c1C	16.4%	-4.2%	?	5.3	20.5%	3.1%
CCCCN(CCCC)CCCNC(=O)c1ccc2nc(N3CCCCC3)sc2c1	nt	?	23.1µM*	nt	nt	nt
O=C(CCl)Nc1c2c(nn1-c1ccccc1)CSC2	?	20.6µM*	14.6µM*	-96.5*	?	-2.3%
Oc1ccc(Cc2ccccc2)c2cccnc12	?	4.61µM*	2.06µM*	89.4	?	-15.0%
Clc1ccc(-c2ccc(-c3nn4c(-c5ccco5)nnc4s3)o2)cc1	-2.5%	?	10.3µM*	-16.8	-8.5%	nt
O=C1N=C(N2CCOCC2)S/C1=C/c1cc2c(cc1[N+](=O)[O-])OCO2	?	11.6µM*	13µM*	-99.8*	?	-5.4%
CCOc1ccccc1-c1nc(-c2ccc(NC(=O)Cc3ccc(OC)cc3)cc2)no1	?	?	?	-18.1	?	-0.6%
CC(C)(C)C(=O)Cn1ncc(Br)c(Br)c1=O	?	4.61µM*	1.84µM*	-99.7*	?	?
Cc1ccc(S(=O)(=O)N(CC(=O)NCC2CCCO2)c2cccc([N+](=O)[O-])c2)cc1 (centres undefined)	-0.3%	-12.0%	1.8%	-10.6	-3.1%	-13.2%
Fc1ccccc1N1CCN(CC2CCCCC2)CC1	-9.0%	-20.1%	-7.2%	18.1	-2.2%	14.9%
SMILES	HT1080-NT tox	DT40 TDP1 CPT	DT40 TDP1 no CPT	IL-1B inflam inh	HT1080 IDH1KD tx	uPA surface inh
COc1ccc(NC(=O)CSc2nncs2)cc1S(=O)(=O)N1CCCCC1	3.5%	-20.3%	5.2%	-9.9	-4.4%	2.6%
CCCS(=O)(=O)c1c(S(=O)(=O)CCC)c2c(C)cccn2c1C(=O)N/N=C/c1cc(O)cc(O)c1	?	0.82µM*	14.6µM*	81.1	7.31µM*	11.2µM*
C/C(=N\NC(=S)NCc1ccccc1)c1ccc(Br)cc1	-17.4%	?	?	-6.3	-21.9%	-18.3%
CCc1ccccc1NC(=O)Cn1c(SCc2ccc(F)cc2)nc2ccncc21	nt	-22.3%	-0.2%	nt	nt	nt
CCCC(NCC(=O)Nc1cc(S(=O)(=O)N2CCOCC2)ccc1OC)c1ccccc1 (centres undefined)	-9.8%	16.4µM*	14.6µM*	?	2.4%	?
Cc1nn(CC(=O)NC(C)c2ccccc2)c(=O)c2cc3occc3n12 (centres undefined)	nt	-18.9%	-16.8%	nt	nt	nt
C/C=C1\[C@H]2C=C(C)C[C@]1(N)c1ccc(=O)[nH]c1C2	nt	-3.8%	-2.6%	nt	nt	nt
COc1ccc(NC(=O)Nc2cccc3c2O[C@H](CN(C)C(=O)Nc2ccccc2)[C@@H](C)CN([C@H](C)CO)C3=O)cc1	0.9%	-3.6%	-10.7%	-4.8	3.0%	-15.3%
CCCCCC(=O)NNC(=S)NC(=O)c1ccccc1[N+](=O)[O-]	-26.9%	?	?	174.1	?	4.9%
COC(=O)C(C(=O)OC)[C@@H]1C=C[C@H](C[N+](=O)[O-])N(C(C)=O)C1	0.3%	6.7%	-16.5%	51.4	-0.9%	16.3%
Cc1cc(C(=O)CSc2nnc(NCc3ccccc3)s2)c(C)n1C	14.6µM*	10.3µM*	13µM*	5.9	?	-13.5%
CCCCSCCCNC(=O)c1c[nH]c2ccc(S(=O)(=O)Nc3cccc(OC)c3)cc2c1=O	nt	20.6µM*	20.6µM*	nt	nt	nt
O=C(NC(=S)NC12CC3CC(CC(C3)C1)C2)c1ccc(F)cc1	-21.7%	?	23.1µM*	-5.0	-29.1%	5.9%
CCOC(=O)c1ccccc1NC(=O)CN(c1ccccc1OCC)S(C)(=O)=O	-1.5%	?	?	-5.8	-0.1%	1.6%
O=C(NCCc1ccc(Cl)cc1)C(=O)NCC(c1ccc2c(c1)OCO2)N1CCOCC1 (centres undefined)	nt	-19.0%	-20.5%	nt	nt	nt
O=C(NCc1ccco1)c1cnn2c1NC(c1ccccc1)CC2C(F)(F)F (centres undefined)	-12.4%	18.4µM*	-11.8%	-10.5	-13.7%	nt
COc1cc(NC(=O)CSc2ccc3c(c2)OCCO3)cc(OC)c1OC	-4.6%	20.6µM*	20.6µM*	-2.9	-6.0%	4.1%
Cc1csc2nc(SCC(=O)N3CCN(c4ccccc4)CC3)[nH]c(=O)c12	9.9%	?	?	38.8	-10.3%	3.8%
COc1ccc(NCc2cc3ccccc3[nH]c2=O)cc1	-8.2%	?	?	41.8	-22.4%	-2.4%
c1ccc(-c2nc(NCc3cccs3)c3ccccc3n2)cc1	?	-14.2%	?	-6.8	?	2.5%

High-throughput results as filed in PubChem.
